# Read-outs that look alike come from different tables or passages of the source.
# Experiments:
# FGFR1 = details: concentration: 1 μM, replicates: in singlicate; n = 1
# FGFR2 = details: concentration: 1 μM, replicates: in singlicate; n = 1
# FGFR3 = details: concentration: 1 μM, replicates: in singlicate; n = 1
# FGFR4 = details: concentration: 1 μM, replicates: in singlicate; n = 1
# FGR = details: concentration: 1 μM, replicates: in singlicate; n = 1
# FLT1 = details: concentration: 1 μM, replicates: in singlicate; n = 1
# FLT3-autoinhibited = details: concentration: 1 μM, replicates: in singlicate; n = 1
# FLT3 = details: concentration: 1 μM, replicates: in singlicate; n = 1
# FLT4 = details: concentration: 1 μM, replicates: in singlicate; n = 1
# FRK = details: concentration: 1 μM, replicates: in singlicate; n = 1
# FYN = details: concentration: 1 μM, replicates: in singlicate; n = 1
# GAK = details: concentration: 1 μM, replicates: in singlicate; n = 1
# GCN2(Kin.Dom.2,S808G) = system: T1, GCN2(Kin.Dom.2,S808G); details: concentration: 1 μM, replicates: in singlicate; n = 1
# T1 construct: gene EIF2AK4
# GRK1 = details: concentration: 1 μM, replicates: in singlicate; n = 1
# GRK2 = system: T2, GRK2; details: concentration: 1 μM, replicates: in singlicate; n = 1
# T2 construct: gene ADRBK1
# GRK3 = system: T3, GRK3; details: concentration: 1 μM, replicates: in singlicate; n = 1
# T3 construct: gene ADRBK2
# GRK4 = details: concentration: 1 μM, replicates: in singlicate; n = 1
# GRK7 = details: concentration: 1 μM, replicates: in singlicate; n = 1
# GSK3A = details: concentration: 1 μM, replicates: in singlicate; n = 1
# GSK3B = details: n = 1
# [1] = concentration: 1 μM, replicates: in singlicate
# 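Also: KINOMEscan kinase panel screen.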
compound,measurement,setting,value
C[C@@H](Oc1cc(-n2cnc3cc(-c4ccnc(NCCS(C)(=O)=O)c4)ccc32)sc1C(N)=O)c1ccccc1Cl [GSK907232],%Inh,FGFR1,66%
same,%Inh,FGFR2,88%
same,%Inh,FGFR3,81%
same,%Inh,FGFR4,22%
same,%Inh,FGR,44%
same,%Inh,FLT1,63%
same,%Inh,FLT3-autoinhibited,29%
same,%Inh,FLT3,98.1%
same,%Inh,FLT4,96.6%
same,%Inh,FRK,18%
same,%Inh,FYN,14%
same,%Inh,GAK,64%
same,%Inh,"GCN2(Kin.Dom.2,S808G)",71%
same,%Inh,GRK1,0%
same,%Inh,GRK2,0%
same,%Inh,GRK3,39%
same,%Inh,GRK4,82%
same,%Inh,GRK7,0%
same,%Inh,GSK3A,0%
same,%Inh,GSK3B; [1],16%
COC(=O)Nc1nc2ccc(Oc3ccc(NC(=O)Nc4cc(C(F)(F)F)ccc4F)cc3)cc2n1C.Cl [GW692089],%Inh,FGFR1,2%
same,%Inh,FGFR2,0%
same,%Inh,FGFR3,7%
same,%Inh,FGFR4,0%
same,%Inh,FGR,28%
same,%Inh,FLT1,89%
same,%Inh,FLT3-autoinhibited,3%
same,%Inh,FLT3,99%
same,%Inh,FLT4,87%
same,%Inh,FRK,69%
same,%Inh,FYN,0%
same,%Inh,GAK,0%
same,%Inh,"GCN2(Kin.Dom.2,S808G)",0%
same,%Inh,GRK1,0%
same,%Inh,GRK2,0%
same,%Inh,GRK3,49%
same,%Inh,GRK4,6%
same,%Inh,GRK7,0%
same,%Inh,GSK3A,9%
same,%Inh,GSK3B; [1],0%
c1ccc(Oc2ccc(Nc3ccnc4cc(-c5ccc(CNCCN6CCOCC6)o5)ccc34)cc2)nc1 [GW567145],%Inh,FGFR1,0%
same,%Inh,FGFR2,4%
same,%Inh,FGFR3,10%
same,%Inh,FGFR4,0%
same,%Inh,FGR,68%
same,%Inh,FLT1,3%
same,%Inh,FLT3-autoinhibited,8%
same,%Inh,FLT3,91%
same,%Inh,FLT4,0%
same,%Inh,FRK,13%
same,%Inh,FYN,57%
same,%Inh,GAK,82%
same,%Inh,"GCN2(Kin.Dom.2,S808G)",0%
same,%Inh,GRK1,0%
same,%Inh,GRK2,0%
same,%Inh,GRK3,48%
same,%Inh,GRK4,0%
same,%Inh,GRK7,0%
same,%Inh,GSK3A,6%
same,%Inh,GSK3B; [1],0%
COc1cccc(-c2ccc3c(NC(=O)C4CC4)n[nH]c3n2)c1 [SB-710903],%Inh,FGFR1,0%
same,%Inh,FGFR2,0%
same,%Inh,FGFR3,0%
same,%Inh,FGFR4,9%
same,%Inh,FGR,26%
same,%Inh,FLT1,8%
same,%Inh,FLT3-autoinhibited,0%
same,%Inh,FLT3,0%
same,%Inh,FLT4,1%
same,%Inh,FRK,0%
same,%Inh,FYN,0%
same,%Inh,GAK,3%
same,%Inh,"GCN2(Kin.Dom.2,S808G)",1%
same,%Inh,GRK1,5%
same,%Inh,GRK2,0%
same,%Inh,GRK3,75%
same,%Inh,GRK4,0%
same,%Inh,GRK7,0%
same,%Inh,GSK3A,88%
same,%Inh,GSK3B; 1 µM,43%
Cc1ccc(F)c(C(=O)Nc2cccc(-c3nn4ccccc4c3-c3ccnc(Nc4cccc(F)c4)n3)c2)c1F [GSK361061],%Inh,FGFR1,19%
same,%Inh,FGFR2,0%
same,%Inh,FGFR3,21%
same,%Inh,FGFR4,11%
same,%Inh,FGR,91.4%
same,%Inh,FLT1,94.5%
same,%Inh,FLT3-autoinhibited,0%
same,%Inh,FLT3,78%
same,%Inh,FLT4,82%
same,%Inh,FRK,86%
same,%Inh,FYN,58%
same,%Inh,GAK,52%
same,%Inh,"GCN2(Kin.Dom.2,S808G)",11%
same,%Inh,GRK1,0%
same,%Inh,GRK2,0%
same,%Inh,GRK3,0%
same,%Inh,GRK4,25%
same,%Inh,GRK7,0%
same,%Inh,GSK3A,12%
same,%Inh,GSK3B; [1],21%
O=C(Nc1ccccc1F)NC1CCN(c2ccnc(Nc3ccc(F)cc3)n2)CC1 [GSK1379800],%Inh,FGFR1,0%
same,%Inh,FGFR2,0%
same,%Inh,FGFR3,0%
same,%Inh,FGFR4,2%
same,%Inh,FGR,18%
same,%Inh,FLT1,29%
same,%Inh,FLT3-autoinhibited,0%
same,%Inh,FLT3,0%
same,%Inh,FLT4,0%
same,%Inh,FRK,0%
same,%Inh,FYN,8%
same,%Inh,GAK,0%
same,%Inh,"GCN2(Kin.Dom.2,S808G)",0%
same,%Inh,GRK1,0%
same,%Inh,GRK2,0%
same,%Inh,GRK3,0%
same,%Inh,GRK4,0%
same,%Inh,GRK7,0%
same,%Inh,GSK3A,5%
same,%Inh,GSK3B; [1],12%
CN1CCN(Cc2cccc(-c3ccc4c(Nc5ccc(Oc6ccccc6)cc5)ccnc4c3)c2)CC1 [GW578342],%Inh,FGFR1,22%
same,%Inh,FGFR2,0%
same,%Inh,FGFR3,17%
same,%Inh,FGFR4,0%
same,%Inh,FGR,92.4%
same,%Inh,FLT1,45%
same,%Inh,FLT3-autoinhibited,36%
same,%Inh,FLT3,93.2%
same,%Inh,FLT4,43%
same,%Inh,FRK,19%
same,%Inh,FYN,83%
same,%Inh,GAK,3%
same,%Inh,"GCN2(Kin.Dom.2,S808G)",0%
same,%Inh,GRK1,1%
same,%Inh,GRK2,2%
same,%Inh,GRK3,37%
same,%Inh,GRK4,0%
same,%Inh,GRK7,0%
same,%Inh,GSK3A,16%
same,%Inh,GSK3B; [1],0%
COc1ccc(Nc2nccc(NCCNC(=O)c3cc4ccccc4s3)n2)cc1 [GSK1379896],%Inh,FGFR1,0%
same,%Inh,FGFR2,0%
same,%Inh,FGFR3,5%
same,%Inh,FGFR4,9%
same,%Inh,FGR,1%
same,%Inh,FLT1,19%
same,%Inh,FLT3-autoinhibited,0%
same,%Inh,FLT3,0%
same,%Inh,FLT4,10%
same,%Inh,FRK,0%
same,%Inh,FYN,33%
same,%Inh,GAK,42%
same,%Inh,"GCN2(Kin.Dom.2,S808G)",3%
same,%Inh,GRK1,6%
same,%Inh,GRK2,3%
same,%Inh,GRK3,0%
same,%Inh,GRK4,0%
same,%Inh,GRK7,0%
same,%Inh,GSK3A,7%
same,%Inh,GSK3B; [1],13%
CN(C)Cc1ccc(-c2ccc3c(Nc4ccc(Oc5ccccn5)cc4)ccnc3c2)o1 [GW567148],%Inh,FGFR1,0%
same,%Inh,FGFR2,12%
same,%Inh,FGFR3,5%
same,%Inh,FGFR4,0%
same,%Inh,FGR,81%
same,%Inh,FLT1,32%
same,%Inh,FLT3-autoinhibited,53%
same,%Inh,FLT3,95.5%
same,%Inh,FLT4,21%
same,%Inh,FRK,25%
same,%Inh,FYN,71%
same,%Inh,GAK,82%
same,%Inh,"GCN2(Kin.Dom.2,S808G)",0%
same,%Inh,GRK1,0%
same,%Inh,GRK2,0%
same,%Inh,GRK3,0%
same,%Inh,GRK4,0%
same,%Inh,GRK7,10%
same,%Inh,GSK3A,0%
same,%Inh,GSK3B; [1],6%
Cl.c1ccc(-c2ccc3c(Nc4ccc5[nH]ccc5c4)ccnc3c2)nc1 [GW440138],%Inh,FGFR1,63%
same,%Inh,FGFR2,63%
same,%Inh,FGFR3,58%
same,%Inh,FGFR4,29%
same,%Inh,FGR,53%
same,%Inh,FLT1,98.1%
same,%Inh,FLT3-autoinhibited,0%
same,%Inh,FLT3,0%
same,%Inh,FLT4,92.9%
same,%Inh,FRK,17%
same,%Inh,FYN,46%
same,%Inh,GAK,64%
same,%Inh,"GCN2(Kin.Dom.2,S808G)",0%
same,%Inh,GRK1,0%
same,%Inh,GRK2,0%
same,%Inh,GRK3,50%
same,%Inh,GRK4,0%
same,%Inh,GRK7,0%
same,%Inh,GSK3A,26%
same,%Inh,GSK3B; [1],0%
